# A selection: hits, their analogues and other compounds. The true share with any hit is near 22%.
# CYP2C9 activ – CYP2C9 (human) activation; recombinant CYP2C9, luciferin-H conversion, luminescence; hits give high values; factor 1 = untreated enzyme, 0 = blocked; actives 1.4% (n = 96,000); P11712; activation factor at 5 µM;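 active = activation factor of 2 or more for CYP2C9 at a 5 µM dose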;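 also: 0 = sulfaphenazole-blocked wells and 1 = vehicle-only wells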
# CYP2C9 inh – human CYP2C9 inhibition. CYP2C9 Supersomes, luciferin-H conversion, luminescence. inhibition, % at 5 µM. actives 20% (n = 96,000). P11712. AID 777;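 active = blocking of liver enzyme CYP2C9 beyond about 50% at 5 µM, limit read from the data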
# CYP2C19 activ – increases human CYP2C19 enzyme activity; AID 1025; P33261; activation factor at 5 µM; 96,000 tested, under 10 active; recombinant CYP2C19, luciferin-H EGE luminescence; hits give high values; 0 = fully inhibited enzyme, 1 = untreated enzyme;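 active = activation factor of at least 2 at 5 µM in the primary screen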;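 also: 0 = wells with 2.5 mM tranylcypromine and 1 = vehicle-only wells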
# Target sequence (P33261 whole entry, looked up): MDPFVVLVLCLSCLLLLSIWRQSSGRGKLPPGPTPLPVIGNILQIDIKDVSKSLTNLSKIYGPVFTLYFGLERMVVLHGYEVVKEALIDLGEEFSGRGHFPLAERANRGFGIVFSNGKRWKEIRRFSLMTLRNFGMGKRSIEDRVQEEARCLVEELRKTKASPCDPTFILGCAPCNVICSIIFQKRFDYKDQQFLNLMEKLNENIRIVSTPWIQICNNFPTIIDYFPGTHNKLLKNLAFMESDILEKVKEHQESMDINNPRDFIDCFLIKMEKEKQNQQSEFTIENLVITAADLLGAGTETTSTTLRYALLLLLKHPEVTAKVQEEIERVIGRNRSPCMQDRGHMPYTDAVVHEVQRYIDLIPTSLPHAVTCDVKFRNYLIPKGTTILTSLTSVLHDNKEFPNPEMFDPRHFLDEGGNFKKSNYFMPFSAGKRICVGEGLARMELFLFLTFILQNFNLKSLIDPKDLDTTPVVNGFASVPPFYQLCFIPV
# CYP2C19 inh – human CYP2C19 inhibition. AID 778. actives 21% (n = 96,000). inhibition, % at 5 µM. P33261. CYP2C19 Supersomes, luciferin-H EGE luminescence, 30 min;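 active = CYP2C19 inhibition above a set limit at 5 µM in the primary screen, cut at about 50% in these data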;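 also: plate controls were negative control wells for no effect and 2.5 mM tranylcypromine positive control for full effect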
# Measles CPE – protection of cells from measles virus; Measles virus-infected cells, CPE protection, absorbance; protection (pct of control), % at 4 µM; actives 1.5% (n = 140,000); AID 841; in the data active = protection mostly above about 24%, no sharp cut-off; inactive = mostly below about 26%
# * hit, by the source's call; . = no result given.
SMILES,CYP2C9 activ,CYP2C9 inh,CYP2C19 activ,CYP2C19 inh,Measles CPE
Cc1ccccc1-c1nc(CN2CCC(C(=O)N3CCN(c4ccccn4)CC3)CC2)c(C)o1,0.4,55.4*,0.9,13.4,14.5
CC(OC(=O)c1cc2sccc2n1C)C(=O)NCc1cccs1 (configuration not stated),0.2,77.2*,0.5,45.3,26.8
CCN(CC)CCCN1C(=O)C(O)=C(C(=O)c2ccc(C)o2)C1c1cccs1 (configuration not stated),1.1,-9.2,1,-1.2,.
Nc1c(S(=O)(=O)c2cccs2)c2nc3ccccc3nc2n1Cc1cccs1,0.7,32.8,1,1.3,4.6
CCOC(=O)C1=C(CC)OC(N)=C(C#N)C1c1cccs1 (configuration not stated),0.6,44.8,0.5,53.3*,29.3
COCCNC(=O)C1CCCN(c2nn3c(=O)cc(C)nc3s2)C1 (configuration not stated),0.9,12.8,0.9,5.9,18.1
C/C(=N\OCC(=O)Nc1ccc(OC(F)(F)F)cc1)c1ccc2c(c1)OCCO2,.,.,.,.,4.2
CC1=NN(c2ccccc2)C(=O)/C1=C\c1c(C)[nH]n(-c2ccccc2)c1=O,0.5,50.9*,1,-4.7,20.2
COc1cc(NC(=S)N2CCN(C(c3ccccc3)c3ccccc3)CC2)cc(OC)c1,0.6,37.6,0.7,32.0,30.5
O=S1(=O)CCC(NC(=S)Nc2ccc(Cl)cc2)C1 (configuration not stated),.,.,.,.,11.7
COC(=O)CN(c1ccc(C)cc1)S(=O)(=O)c1c(C)[nH]c(=O)[nH]c1=O,0.9,10.0,0.9,8.4,8.9
CN(C1CCCCC1)S(=O)(=O)c1ccc(NC(=O)c2ccc(Br)o2)cc1,0,98.4*,0.1,93.7*,13.8
O=C(CCCCCN1C(=O)c2ccccc2C1=O)Nc1nccs1,0.4,56.5*,0.9,5.9,7.7
FC(F)(F)c1cccnc1N1CCN(c2ncnc3nc[nH]c23)CC1,0.6,37.5,0.2,83.0*,3.2
Cc1cc(=O)[nH]c(N2CCN(C(c3ccccc3)c3ccccc3)CC2)n1,0.9,10.7,1.1,-7.9,17.7
Cc1cccc(OCC(=O)Nc2cc(C)c(C)cc2O)c1,0.7,26.3,0.4,56.1*,15.0
CCc1cccc(CC)c1N(COC)C(=O)Cn1ccccc1=N,1,-3.3,1.1,-13.0,-0.1
CCOC(=O)C(NC(=O)c1ccccc1Cl)(Nc1ccc(C(F)(F)F)cc1)C(F)(F)F (configuration not stated),.,.,.,.,19.6
O=C(O)CCCC(=O)NNc1ncnc2ccccc12,.,.,.,.,15.5
CCCC(C)C(=O)Nc1ccc(Cl)cc1Cl (configuration not stated),1,3.0,0.7,34.8,15.9
CN1CCN(C(=O)c2ccccc2-c2nc(-c3ccccc3)no2)CC1,0.3,71.0*,0.7,27.5,5.2
Cc1cccc(NC(=O)CSCc2c(C)noc2C)c1C,1.1,-8.8,0.3,73.6*,2.2
Cc1ccccc1CN1CCN(CC(=O)NCc2ccccc2)C1=O,0.7,30.4,0.9,12.1,3.9
COc1ccc(S(=O)(=O)N2CCC(C(=O)NC3CC3)CC2)cc1Cl,1.3,-34.4,0.2,77.8*,5.8
CN1CCN(c2nc(-c3ccccn3)nc3ccccc23)CC1,1,-0.5,1.3,-25.8,8.9
SMILES,CYP2C9 activ,CYP2C9 inh,CYP2C19 activ,CYP2C19 inh,Measles CPE
CN1CCc2c(n(CC(O)CN3C(=O)c4ccccc4S3(=O)=O)c3ccccc23)C1=O (configuration not stated),.,.,.,.,4.3
CCCCc1[nH]c(=O)c(C#N)c2c1CSC(C)(C)C2,0.6,36.7,0.4,63.4*,24.7
CCN(CC)CC(=O)NCc1cc(-c2ccc(OC)cc2)no1,0.8,16.2,0.8,17.9,3.8
COc1ccc(S(=O)(=O)N2CCN(Cc3ccc4c(c3)OCO4)CC2)c2ccccc12,0.3,73.7*,0.1,89.4*,18.1
Nc1nonc1-n1nncc1-c1ccccc1,1,3.7,0.8,15.8,5.1
COc1ccc(NC(=O)CN(C)S(=O)(=O)c2cccc3nsnc23)cc1OC,.,.,.,.,3.9
COCCNC(=O)C(=O)NCCN1CCOCC1,.,.,.,.,4.1

# Bioassay records as filed in PubChem.
